Screens from PubChem.
Sampled rows, rich in hits. Any-hit rate of the full collection: about 11%.
IMPase Li cell: qHTS Assay for Identifying the Cell-Membrane Permeable IMPase Inhibitors: Potentiation with Lithium; CHO-M1 cells, IP1 TR-FRET (IP-One), carbachol + lithium; Potency, µM (titrated, usually from 59.4 µM), inactives show at the top dose activity, negative = IMPase inhibition, usual class: inhibitors; 210,000 tested, 0.35% active; AID 1457, 2008;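 further: IP1 builds up when IMPase is blocked and the TR-FRET signal falls; potency means the concentration at half of the fitted maximal effect; plate controls were basal vehicle for no effect and high inhibitor control for full effect; nearly all actives have a fitted effect of over 50% in size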
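IP1 accumulation measured by competitive TR-FRET in lysed CHO-M1 cells after 30 min compound exposure at 37C, with a small lithium addition to potentiate weak responses. Hill-equation AC50 from ratio and donor-channel data.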
ALDH1A1 block: qHTS Assay for Inhibitors of Aldehyde Dehydrogenase 1 (ALDH1A1) | AID 1030, 2008 | Purified ALDH1A1, NADH fluorescence, propionaldehyde substrate | Potency, µM (doses to about 75.3 µM), for inactives: at the top dose activity, negative = inhibition, hits mostly inhibitors | 220,000 tested, 7.3% active | Aldehyde dehydrogenase 1A1 (Homo sapiens), P00352; active means well fitted inhibition curve with a large enough effect, not every such curve was filed as active; inconclusive means small, poorly fitted or top-dose-only effect, or another doubt; inactive means no such curve, though single readings can be large or run the other way;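 further: potency means the concentration at half of the fitted maximal effect; plate controls were no enzyme wells and a reference inhibitor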
IMPase cell inh: qHTS Assay for Identifying the Cell-Membrane Permeable IMPase Inhibitors; 120,000 tested, under 10 active; Inositol monophosphatase 1 (Rattus norvegicus), P97697; CHO-M1 cells, IP1 accumulation, HTRF TR-FRET ratio; inhibition (IP1 accumulation), % at 46.1 µM; active means well fitted curve in the direction sought with a large enough effect in the signal ratio, not every such curve was filed as active; inconclusive means small, poorly fitted or top-dose-only effect, or a change in a side signal; inactive means no such curve, though single readings can be large or run the other way; the % refers to the signal ratio;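 further: cells stimulated with carbachol in lithium chloride buffer; plate controls were DMSO basal wells for no effect and reference inhibitor wells for full effect; higher means more IMPase inhibition seen as more IP1 and lower FRET ratio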
Target sequence (P97697 whole entry, looked up): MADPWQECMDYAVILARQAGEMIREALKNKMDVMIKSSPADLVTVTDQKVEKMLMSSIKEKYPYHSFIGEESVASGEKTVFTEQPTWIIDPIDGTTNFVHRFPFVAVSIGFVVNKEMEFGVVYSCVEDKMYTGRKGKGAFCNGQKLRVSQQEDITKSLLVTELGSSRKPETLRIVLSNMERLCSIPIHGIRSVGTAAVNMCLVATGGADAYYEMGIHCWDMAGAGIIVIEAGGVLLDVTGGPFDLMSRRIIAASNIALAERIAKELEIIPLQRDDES
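CHO-M1, 2000 cells/well, cultured 16–30 h; cpd up to 46 uM; carbachol (50 uM solution, stimulation buffer w/ 50 mM LiCl, pH 7.4), 30 min 37C; IP-One TR-FRET, 10 min RT; Ex 320/Em 665, 620; Hill-fit AC50.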
PNC inhibitor: High Content Assay for Compounds that inhibit the Assembly of the Perinucleolar Compartment. PC3M PTB-GFP, PNC prevalence imaging, 16 h; active compounds read low. activity change (PNC), negative = inhibition, % at 10 µM. 140,000 tested, 3.1% active. AID 2417, 2010;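 active means readout at or below -70, meaning at least 70% loss of cells showing the perinucleolar compartment, a nuclear body marking cancer cells; inconclusive means readout between -30 and a set limit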;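 further: plate controls were DMSO wells for no effect and camptothecin positive control wells for full effect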
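PC3M cells stably expressing PTB-GFP, 750–1000 cells/well, treated 16 h at 37 °C with compound (23 nl of library stock), in duplicate. After paraformaldehyde fixation and Hoechst stain, imaged at 20x; PNC prevalence scored by image analysis.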
ALOX12 inhib: qHTS Assay for Inhibitors of 12-hLO (12-human lipoxygenase) | Potency, µM (series often up to 57.1 µM), for inactives: at the highest dose activity change, negative = inhibition, usual class: inhibitors | purified 12-hLO, xylenol orange hydroperoxide absorbance | 150,000 tested, 0.12% active | AID 1452, 2008 | Polyunsaturated fatty acid lipoxygenase ALOX12 (Homo sapiens), P18054; further: potency means the concentration at half of the fitted maximal effect; nearly all actives have a fitted effect of over 55% in size
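Purified human 12hLO (150 nM final) was preincubated with compounds for 15 min at room temperature in 25 mM Hepes pH 7.0, 0.01% Triton X-100, then reacted with 40 uM arachidonic acid for 30 min. Hydroperoxide was detected with ferrous iron/xylenol orange.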
HPGD inh: qHTS Assay for Inhibitors of HPGD (15-Hydroxyprostaglandin Dehydrogenase); purified HPGD, NADH fluorescence kinetic, PGE2 substrate; Potency, µM, without a hit: at the top dose activity change, negative = inhibition, usual class: inhibitors; 150,000 tested, 4.3% active; AID 894, 2007; active means well fitted inhibition curve with a large enough effect, not every such curve was filed as active; inconclusive means small, poorly fitted or top-dose-only effect, or another doubt; inactive means no such curve, though single readings can be large or run the other way; further: potency means the concentration at half of the fitted maximal effect
Target sequence (P15428 whole entry, looked up): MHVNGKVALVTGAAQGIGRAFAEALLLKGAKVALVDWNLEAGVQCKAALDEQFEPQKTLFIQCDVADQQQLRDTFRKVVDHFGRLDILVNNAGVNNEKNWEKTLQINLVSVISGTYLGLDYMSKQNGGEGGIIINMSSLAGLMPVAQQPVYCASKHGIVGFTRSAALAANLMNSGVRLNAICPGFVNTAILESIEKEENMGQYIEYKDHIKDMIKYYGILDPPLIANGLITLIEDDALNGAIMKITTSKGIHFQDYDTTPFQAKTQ
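20 nM HPGD preincubated 15 min at room temperature with compound in 50 mM Tris-HCl pH 8, 0.01% Tween 20. Started with 1 mM NAD+ and 30 uM prostaglandin E2; NADH fluorescence (360/450 nm) read 5 times over 30-s intervals, last minus first.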
An asterisk follows results filed as active; ? = inconclusive; . = not tested or not shown; [ ] = dose if it differs, or a comment. Unless noted, the call rests on the fitted dose curve; in most records, active means well fitted curve in the direction sought with a large enough effect; inconclusive means small, poorly fitted or top-dose-only effect, or another doubt; inactive means no such curve, though single readings can be large; an effect the other way counts as inactive or inconclusive. Unless noted, on the % scale 0 is the no-effect control and ±100 the full control effect.

SMILES | IMPase Li cell | ALDH1A1 block | IMPase cell inh | PNC inhibitor | ALOX12 inhib | HPGD inh
CCc1nnc(NC(=O)Nc2ccccc2OC)s1 | 21%[38.3 µM] | -1% | 1 | 30 | -3% | 1%
CCOC(=O)CSc1nc(C)cc(C)c1C#N | 24%[38.3 µM] | 25µM* | -4 | 30 | 4% | -9%
Cc1noc(C)c1COC(=O)c1cccc(S(=O)(=O)N2CCCCCC2)c1 | 17%[38.3 µM] | ? | 12 | ? | -5% | -2%
O=C(NCc1ccccn1)c1ccc(Cl)cc1Cl | 17%[38.3 µM] | 7% | -3 | ? | -5% | 20µM*
COC(=O)c1ccc(CNC(=O)COC(=O)Cc2ccsc2)cc1 | -5% | 2% | . | . | . | .
Cc1ccccc1C(=O)c1c[nH]c(C(N)=O)c1 | 12%[38.3 µM] | 7.9µM* | 6 | -17 | -2% | -17%
Cc1c(NC(=O)c2cc(-c3cccs3)on2)c(=O)n(-c2ccccc2)n1C | -16%[38.3 µM] | 32µM* | ? | ? | -9% | -7%
CCOc1ncccc1C(=O)OCc1nnc(-c2ccccc2)o1 | -8%[38.3 µM] | 6% | ? | -23 | -5% | 16µM*
O=C(CCN1CCN(S(=O)(=O)c2ccc(Br)cc2)CC1)Nc1ccccc1F | 7% | ? | . | . | . | .
COc1ccccc1NC(=O)c1cc2c(n(-c3ccc(C)cc3)c1=O)CC(C)(C)CC2=O | . | . | 17 | . | . | .
O=C(COc1ccc([N+](=O)[O-])cc1)Nc1ccc(C(=O)Nc2ccccc2C(=O)O)cc1 | -4% | 13µM* | . | . | . | .
Cc1ccc(OCCCC(=O)Nc2sc3c(c2C(N)=O)CCCC3)cc1 | . | . | 2 | . | . | .
Cc1coc2cc3oc(=O)c4c(c3cc12)CCC4 | 30%[38.3 µM] | ? | 3 | -21 | -8% | -29%
N#CCC(=N)N1CCN(c2ccc(Cl)cc2)CC1 | 3%[38.3 µM] | 17% | 9[1.84 µM] | -25 | -11% | -13%
O=C(N/N=C/c1ccc(Cl)cc1)c1sccc1OCc1ccc(F)cc1 | 9% | 4% | 11 | -119* | -3% | 2%
COC(=O)[C@H]1[C@H](C(=O)OC)[C@@H](C(=O)OC)N(c2ccc(OC)cc2)[C@@H]1C(=O)OC | -7% | 4% | . | 12 | -2% | 2%
O=C(/C(=C/O)N=Nc1ccccc1)c1ccco1 | -1% | 14µM* | . | . | . | .
Cn1cccc1/C=N/NC(=O)c1ccn[nH]1 | 5% | 3% | -1 | -119* | 5% | -5%
CC1=NN(c2ccc(Cl)cc2)C(=O)C1 | 19% | 0.63µM* | . | . | . | .
Cc1cc(C)n(-c2nnc(Nc3ccc(C)c(C)c3)c3ccccc23)n1 | . | . | 9 | . | . | .
CC(=O)Nc1ccc(S(=O)(=O)Oc2ccc(C(=S)N3CCCCC3)cc2)cc1 | 13% | 14µM* | . | ? | 3% | 16µM*
CCC/C=C(\CCC)C(NC(=O)OCC(C)C)c1ccccc1 (centres undefined) | -7% | 4% | . | . | -4% | -5%
O=C(CSc1nc2ccccc2c(=O)[nH]1)c1ccc(O)cc1O | 14% | ? | . | . | . | .
COC(=O)[C@@]1(Cc2ccccc2)[C@H]2c3cc(C(=O)N(C)C)n(Cc4ccccc4)c3C[C@H]2CN1C(=O)c1ccccc1 | 22% | -3% | . | . | -12% | -13%
CCn1c(SCC(=O)Nc2cc(C)on2)nnc1-c1c[nH]c2ccccc12 | 13% | 28µM* | . | . | . | .
SMILES | IMPase Li cell | ALDH1A1 block | IMPase cell inh | PNC inhibitor | ALOX12 inhib | HPGD inh
COC(=O)c1ccccc1NC(=O)c1sc(=S)n(C)c1N | 9%[38.3 µM] | 20µM* | -9 | ? | -10% | 22µM*
CC1=C(C(=O)Nc2ccccn2)C(c2ccc(Cl)cc2Cl)NC(=S)N1 (centres undefined) | 1% | 2.5µM* | . | . | . | .
CCOC(=O)c1c(-c2ccccc2)csc1NC(=O)CSc1nnc(C)s1 | 8% | -7% | . | 126 | -2% | -8%
CC(/C=N/Nc1nc(C)cc(C)n1)=C\c1ccc(C(C)C)cc1 | 1% | 6% | . | -114* | -3% | -11%
O=C(CN1CCCCC1)Nc1ccc(S(=O)(=O)N2CCOCC2)cc1 | 21%[38.3 µM] | 5% | 9 | 28 | 1% | -2%
CN(C)S(=O)(=O)N1CCN(c2ccc([N+](=O)[O-])c(N3CCCCC3)c2)CC1 | 1% | 4µM* | . | . | . | .
CS(=O)(=O)N(Cc1ccc(C(=O)NC2CCCC2)cc1)c1ccccc1 | -10% | -9% | . | . | . | .
CN(C)/C=C(/C(=O)c1ccc(Cl)cc1)n1cncn1 | -9% | -1% | . | . | . | .
C(/CCc1ccccc1)=N\n1cnnc1 | 3% | 8% | -4 | -100* | -1% | -6%
COc1cccc(C(=O)Oc2cc3c4c(c2)C(C)=CC(C)(C)N4C(=O)C3=O)c1 | 14%[38.3 µM] | 8.9µM* | 17 | 47 | -10% | 28µM*
COc1ccc(-c2nn(CCC(=O)O)cc2/C=C2\SC(N)=NC2=O)cc1OC | 0% | 1% | -2 | -25 | -1% | 3.2µM*
COc1cccc2c1NC(C(=O)O)C1CC=CC21 (centres undefined) | 4% | 8.9µM* | . | -10 | -1% | ?
Cc1cccc(OCc2nc(C#N)c(NCc3ccccc3Cl)o2)c1 | . | . | -8 | . | . | .
O=C(O)CCCC(=O)Nc1ccc(C(=O)N2CCCCC2)c(Cl)c1 | 16%[38.3 µM] | -2% | -2 | ? | 3% | 0.45µM*
CC(C)CCNC(=O)C(=O)NCCC1=CCCCC1 | 2% | 7% | . | 45 | -1% | -9%
Cn1c(=O)c([N+](=O)[O-])c(NCCc2ccccc2)c2ccccc21 | 2% | -8% | -3 | ? | -5% | 16µM*
COc1ccc2nc(NC(=O)Cc3cccs3)sc2c1 | 26%[38.3 µM] | -7% | 0 | ? | -11% | -8%
COc1ccc(OCc2nc3ccccc3n2C(C)c2ccccc2)cc1 (centres undefined) | . | . | 0 | . | . | .
CC(=O)Nc1nc2ncc(C=O)nc2c(=O)[nH]1 | 2% | 5%[13.5 µM] | . | . | 0%[11.4 µM] | -7%
